Source: PubChem BioAssay
An excerpt weighted towards active compounds, which were near 11% of everything screened.
ALDH1A1 inh = qHTS Assay for Inhibitors of Aldehyde Dehydrogenase 1 (ALDH1A1); Aldehyde dehydrogenase 1A1 (Homo sapiens), P00352; Purified ALDH1A1, NADH fluorescence, propionaldehyde substrate; Potency, µM (highest dose often 75.3 µM), most hits filed as inhibitors; 220,000 compounds, 7.3% hits; AID 1030, 2008
Target sequence (P00352 whole entry, looked up): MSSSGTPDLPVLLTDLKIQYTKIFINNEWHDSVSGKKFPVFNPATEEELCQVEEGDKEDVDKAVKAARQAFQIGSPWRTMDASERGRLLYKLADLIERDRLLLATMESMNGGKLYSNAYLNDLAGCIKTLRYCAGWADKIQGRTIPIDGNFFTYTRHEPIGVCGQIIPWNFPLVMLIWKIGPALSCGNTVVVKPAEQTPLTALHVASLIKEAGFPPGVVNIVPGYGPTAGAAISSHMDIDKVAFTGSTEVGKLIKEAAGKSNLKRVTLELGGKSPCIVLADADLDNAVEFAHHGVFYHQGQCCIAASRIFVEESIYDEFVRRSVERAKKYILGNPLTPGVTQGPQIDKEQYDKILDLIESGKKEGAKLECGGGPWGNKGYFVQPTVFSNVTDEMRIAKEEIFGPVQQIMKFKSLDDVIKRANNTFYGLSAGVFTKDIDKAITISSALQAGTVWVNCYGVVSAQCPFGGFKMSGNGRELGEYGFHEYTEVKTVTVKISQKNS
HPGD inh = qHTS Assay for Inhibitors of HPGD (15-Hydroxyprostaglandin Dehydrogenase) | purified HPGD, NADH fluorescence kinetic, PGE2 substrate | Potency, µM, usual class: inhibitors | 150,000 compounds, 4.3% hits | AID 894, 2007
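20 nM HPGD preincubated 15 min at room temperature with compound in 50 mM Tris-HCl pH 8, 0.01% Tween 20. Started with 1 mM NAD+ and 30 uM prostaglandin E2; NADH fluorescence (360/450 nm) read 5 times over 30-s intervals, last minus first.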
PNC inhibitor = High Content Assay for Compounds that inhibit the Assembly of the Perinucleolar Compartment | PC3M PTB-GFP, PNC prevalence imaging, 16 h; active compounds read low | activity change (PNC), negative = inhibition, % at 10 µM | 140,000 compounds, 3.1% hits | AID 2417, 2010;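 active = readout at or below -70, meaning at least 70% loss of cells showing the perinucleolar compartment, a nuclear body marking cancer cells; inconclusive = readout between -30 and a set limit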
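Read-out is percentage of cells bearing a perinucleolar compartment, from automated 20x imaging of fixed, Hoechst-stained PC3M PTB-GFP cells. Cells were seeded 4 h, then exposed 16 h to compound (23 nl of library stock) in duplicate plates.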
Of the large screens only hits and unclear results are named; the others gave an inactive call. Unless noted, calls follow the shape of the dose curve; as a rule, active = well fitted inhibition curve with a large enough effect (not every such curve was filed as active); inconclusive = small, poorly fitted or top-dose-only effect, or another doubt; inactive = no such curve, though single readings can be large or run the other way.

O=C(CCCc1nc2ccccc2s1)Nc1nccs1	none
Cc1nc(C(=O)N(C)C)nn1-c1cc(Cl)cc(Cl)c1	ALDH1A1 inh inconclusive, PNC inhibitor inconclusive
COc1cc(N2CCCC2)ccc1C=O	ALDH1A1 inh 13µM (no result: HPGD inh, PNC inhibitor)
Nc1cc[n+](CC(=O)c2ccc3c(c2)OCCO3)cc1	none
Cc1ccc(S(=O)(=O)CCC(=O)Nc2nccs2)cc1	none
O=C(/C=C/c1ccc(S(=O)(=O)NCc2ccco2)cc1)NCc1ccccc1Cl	ALDH1A1 inh 28.2µM (no result: HPGD inh)
Cc1cccc([N+](=O)[O-])c1C	none (no result: PNC inhibitor)
C=CCn1c(SCC(=O)c2cccs2)nc2sc(CC)cc2c1=O	ALDH1A1 inh 3.5µM
CCN1CCCC1CNC(=O)c1ccc(-n2c(=O)c(=O)[nH]c3ccccc32)cc1 (centres undefined)	none (no result: PNC inhibitor)
CCC(=O)c1cc2c(C)cc(=O)oc2c(C)c1OC(=O)C(C)C	none
CN1C(=O)C2(Oc3ccccc3C3CC(c4ccccc4)=NN32)c2ccccc21 (centres undefined)	ALDH1A1 inh 25µM
O=C(Nc1ccccc1)N1N=C(c2cccs2)CC1c1cccs1 (centres undefined)	ALDH1A1 inh inconclusive, HPGD inh inconclusive, PNC inhibitor -102
O=C(O)CCC(NC(=O)C1CCCN1C(=O)OCc1ccccc1)C(=O)O (centres undefined)	none (no result: HPGD inh, PNC inhibitor)
COCc1nnc(NC(=O)c2sc3ccccc3c2Cl)s1	ALDH1A1 inh inconclusive, HPGD inh 31.6µM
Cc1c(NC(=O)c2ccc3c(c2)OCO3)c(=O)n(-c2ccccc2)n1C	none
O=C(CCCc1ccccc1)c1ccc2c(c1)OCCO2	ALDH1A1 inh inconclusive, PNC inhibitor inconclusive
CCCCCC(=O)NC(=S)Nc1ccc2oc(=O)ccc2c1	ALDH1A1 inh 7.1µM (no result: HPGD inh, PNC inhibitor)
O=C(O)C(Cc1ccccc1)N1C(=O)/C(=C/c2ccccc2)SC1=S (centres undefined)	none
Cc1nn(-c2ccccc2)c(C)c1C(=O)OCC(=O)NC(=O)NC1CCCC1	PNC inhibitor inconclusive (no result: HPGD inh)
CCc1ccc(OCc2nnc(SCC(=O)NCc3ccco3)o2)cc1	none
CN(CCCNC(=O)c1cn(C)c2ccc(S(=O)(=O)N(C)C)cc2c1=O)c1ccccc1	ALDH1A1 inh inconclusive, PNC inhibitor inconclusive
CCCCC(=O)Nc1nnc(C)s1	none
COC(=O)c1sc2nc3c(cc2c1N)C(=O)CC(C)(C)C3	ALDH1A1 inh 0.89µM
CC1=NN(C(=O)c2ccoc2C)C(O)(C(F)(F)F)C1 (centres undefined)	none (no result: HPGD inh, PNC inhibitor)
c1ccc(Cc2nnc(-c3ccccc3)o2)cc1	HPGD inh 7.94µM, PNC inhibitor inconclusive
CCSc1nc2ccccc2c(=O)n1-c1c(C)n(C)n(-c2ccccc2)c1=O	none (no result: HPGD inh, PNC inhibitor)
O=C(NCCCn1ccnc1)C(=O)NCC1OCCCN1S(=O)(=O)c1ccccc1 (centres undefined)	ALDH1A1 inh inconclusive
Oc1cccc(C(=S)N2CCN(Cc3ccccc3)CC2)c1	ALDH1A1 inh 11µM, HPGD inh 14µM
CCOC(=O)c1c(C2COc3ccccc3O2)csc1NC(=O)c1ccco1 (centres undefined)	ALDH1A1 inh inconclusive, HPGD inh inconclusive
COc1ccc2c(c1)c1ncn(CCCN3CCOCC3)c(=O)c1n2C	ALDH1A1 inh inconclusive, HPGD inh inconclusive
CC1(C)Cc2c(sc3c2c(=O)n(Cc2ccccc2)c2nncn32)CO1	none
CC1(C)Cc2c(C#N)c(SCCC#N)nc(N3CCOCC3)c2CS1	ALDH1A1 inh inconclusive
O=C(Oc1coc(CSc2ncccn2)cc1=O)c1cccc([N+](=O)[O-])c1	ALDH1A1 inh 1.8µM (no result: HPGD inh, PNC inhibitor)
COC(=O)c1cn(C(=O)c2ccco2)c2ccccc12	none
COc1cccc(N2CCN(Cc3nnnn3C3CCCCC3)CC2)c1	none (no result: HPGD inh, PNC inhibitor)
COc1ccc2c(c1)Cc1sc(NC(=O)c3cccnc3)nc1-2	ALDH1A1 inh 3.55µM (no result: HPGD inh, PNC inhibitor)
COCc1nnc(NC(=O)CSc2ccc(C)cc2)s1	ALDH1A1 inh 20µM, HPGD inh 28.2µM
O=C(CSc1n[nH]c(-c2ccccc2)n1)NCc1cccc(C(=O)O)c1	none (no result: HPGD inh, PNC inhibitor)
O=c1c2ccccc2[nH]c(=S)n1-c1cccc(S(=O)(=O)N2CCCC2)c1	none (no result: HPGD inh)
CC12COC3(C(=O)Nc4ccc5ccccc5c4)CC1CCC32C (centres undefined)	none (no result: HPGD inh, PNC inhibitor)
CCOCCCNC(=S)Nc1ccc2nc3n(c(=O)c2c1)CCCCC3	none (no result: HPGD inh, PNC inhibitor)
CC(C)C(=O)N1CCC(CN=CC2=C(O)CC(C)(C)CC2=O)CC1	PNC inhibitor inconclusive
C=CCOC(=O)N[C@H](c1ccco1)C(C(C)=O)C(C)=O	none (no result: PNC inhibitor)
CCOC(=O)N1CCC(N(C(=O)Nc2ccc(Cl)c(Cl)c2)C(C)CC)CC1 (centres undefined)	ALDH1A1 inh inconclusive, HPGD inh 20µM
COc1ccccc1CN1CCCC2(CCN(C(=O)c3ccco3)CC2)C1	ALDH1A1 inh inconclusive (no result: PNC inhibitor)
NNC(=O)CSc1nc(-c2ccccc2)nc2c1CCCC2	ALDH1A1 inh 2µM (no result: HPGD inh, PNC inhibitor)
C[Si](C)(C)Cl	ALDH1A1 inh 22µM (no result: PNC inhibitor)
O=C(c1ccc(F)cc1)N1CCN(c2cc(N3CCCCC3)c(F)cc2[N+](=O)[O-])CC1	none
CC1=CC(C)(C)N(S(=O)(=O)c2ccc(C)cc2)c2ccc(C)cc21	PNC inhibitor -90
CC1(C)C(=O)C2(C(=O)NCc3ccccc3)CCC1C2 (centres undefined)	PNC inhibitor inconclusive
O=Cc1cnc(N2CCN(Cc3ccccc3)CC2)s1	ALDH1A1 inh 0.794µM (no result: HPGD inh, PNC inhibitor)
N#CC1=C(N)SC(N)=C(C#N)C1c1cccc(O)c1	ALDH1A1 inh 25.1µM, HPGD inh inconclusive
Cc1nc2sc(C(c3cccc(F)c3)N3CCOCC3)c(O)n2n1 (centres undefined)	none
COc1ccc(CCNS(=O)(=O)c2ccc3c(c2)CCN3C(=O)C2CC2)cc1OC	none
O=C(NCC1CCCO1)c1nn2cccnc2c1Cl (centres undefined)	HPGD inh 25µM
COC(=O)CNC(=O)CCCCC(=O)NCC(=O)OC	none
CC(NC(=O)CNC(=O)C1O[C@@H]2OC(C)(C)O[C@@H]2[C@H]2OC(C)(C)O[C@@H]12)C(=O)O (some centres undefined)	none (no result: HPGD inh, PNC inhibitor)
c1ccc2c(c1)oc1c(NCC3CCCO3)ncnc12 (centres undefined)	PNC inhibitor inconclusive
O=C(CSc1nc2scc(-c3ccccc3)c2c(=O)[nH]1)N1CCCCC1	ALDH1A1 inh 1.78µM (no result: HPGD inh, PNC inhibitor)
CCN[C@@H]1C[C@H](N)[C@H](O[C@H]2OC(CN)=CC[C@H]2N)[C@@H](O)[C@H]1O[C@H]1OC[C@@](C)(O)[C@@H](NC)[C@@H]1O	none (no result: PNC inhibitor)
COC(=O)c1c(NC(=O)CN2CCC3(O)CCCCC3C2c2ccccc2OC)sc(C)c1C (centres undefined)	ALDH1A1 inh inconclusive, HPGD inh inconclusive
COc1ccc(-n2c(Cc3cccn3C)nnc2SCC(=O)Nc2ccc(F)cc2)cc1	none
COc1cccc(C(=O)CC2c3c(c(Br)c4c(c3OC)OCO4)CCN2C)c1 (centres undefined)	ALDH1A1 inh 7.9µM, HPGD inh inconclusive (no result: PNC inhibitor)
O=C(O)c1ccccc1C(=O)NNc1ccc(Cl)cc1	ALDH1A1 inh inconclusive
CCN1CCN(CC(=O)N2N=C(c3cccs3)CC2c2ccc(F)cc2)C(=O)C1=O (centres undefined)	none (no result: HPGD inh, PNC inhibitor)
N#Cc1c2c(c(Nc3ccc(O)cc3)n3c1nc1ccccc13)CCC2	none
CCCCCCCCCCCCCCC[C@@H](O)[C@H](CO)NC(=O)CCCCCCC	none (no result: PNC inhibitor)
Cn1nc(-c2ccc(C(=O)N3CCN(CCO)CC3)cc2)c2ccccc2c1=O	none
Cc1ccc(-c2csc(/C(C#N)=C(\O)CN3CCN(C(=O)c4ccco4)CC3)n2)cc1	none
C=C1C2(C(=O)NCc3ccco3)CCC(C2)C1(C)C (centres undefined)	HPGD inh 25.1µM, PNC inhibitor inconclusive
CCN1CCN(C(=S)NC(CC(=O)c2ccccc2)c2ccccc2)CC1 (centres undefined)	none (no result: HPGD inh, PNC inhibitor)
